# PubChem BioAssay (EPA / NIEHS)
# Where “and” joins values, the source holds several entries; their conditions need not be identical. Equal entries are not always repeated. Results filed as inconclusive are left out. Some compounds were tested as several samples or in several runs, with calls that do not always agree. Calls of active or inactive are those of the source. The calls were made as follows, unless noted: active = hit-call score of the fitted dose curve at least 0.9, where 1 is the maximum; inconclusive = response in the unintended direction; inactive = score below 0.9.
# Legend:
# [1] = molecular target: Retinoic acid receptor alpha (Homo sapiens) (UniProt P10276); test: ATG_DR5_RAR_CIS: Attagene CIS-FACTORIAL HepG2 Assay for human Retinoic Acid Receptor Alpha (RARE), DR5 submotif (AID 2282934; active = hit-call score of the fitted dose curve at least 0.9, where 1 is the maximum; inactive = score below 0.9;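 as to AC50: reporter responds to endogenous RAR alpha beta and gamma in HepG2 not RARA alone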); settings: HepG2 Attagene cis-factorial RARE DR5 reporter, mRNA; actives raise or lower the signal
# Sequence of Retinoic acid receptor alpha (Homo sapiens) (P10276 whole entry, looked up): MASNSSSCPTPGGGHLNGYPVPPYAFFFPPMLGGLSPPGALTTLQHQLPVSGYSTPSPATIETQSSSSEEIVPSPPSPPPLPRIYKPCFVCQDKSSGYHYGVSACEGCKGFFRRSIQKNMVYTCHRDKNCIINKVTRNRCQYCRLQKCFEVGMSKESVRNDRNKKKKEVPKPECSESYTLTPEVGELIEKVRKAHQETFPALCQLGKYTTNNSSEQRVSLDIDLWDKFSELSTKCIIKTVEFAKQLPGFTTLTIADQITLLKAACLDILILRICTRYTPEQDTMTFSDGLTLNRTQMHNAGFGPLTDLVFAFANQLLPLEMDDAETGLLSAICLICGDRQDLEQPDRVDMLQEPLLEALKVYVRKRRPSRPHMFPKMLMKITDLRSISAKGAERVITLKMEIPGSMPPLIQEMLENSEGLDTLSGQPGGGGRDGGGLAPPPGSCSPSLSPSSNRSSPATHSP
# Procedure, shortened: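 HepG2, transient cis-reporter transfection, 24 h exposure. mRNA readout: RT-PCR, FAM label, HpaI cut, capillary electrophoresis. DMSO baseline, gain/loss fitting.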
# [2] = molecular target: Nuclear receptor subfamily 1 group I member 3 (Homo sapiens) (UniProt Q14994); test: ATG_CAR_TRANS: Attagene TRANS-FACTORIAL HepG2 Assay for human Constitutive Androstane Receptor (CAR) (AID 2282969); settings: HepG2 Attagene TRANS-FACTORIAL CAR reporter;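 also: activators raise reporter mRNA above DMSO so AC50 marks induction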
# Sequence of Nuclear receptor subfamily 1 group I member 3 (Homo sapiens) (Q14994 whole entry, looked up, the tested form may be a part): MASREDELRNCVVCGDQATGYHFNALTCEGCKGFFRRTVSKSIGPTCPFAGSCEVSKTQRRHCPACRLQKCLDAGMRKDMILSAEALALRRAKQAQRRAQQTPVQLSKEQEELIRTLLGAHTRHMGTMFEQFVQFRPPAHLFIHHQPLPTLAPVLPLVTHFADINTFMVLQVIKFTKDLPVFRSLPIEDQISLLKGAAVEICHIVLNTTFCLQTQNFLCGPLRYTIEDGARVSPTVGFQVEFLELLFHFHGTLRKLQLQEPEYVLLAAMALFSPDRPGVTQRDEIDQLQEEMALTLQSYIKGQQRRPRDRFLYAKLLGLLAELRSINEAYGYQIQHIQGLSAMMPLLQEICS
# Procedure, shortened: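 Readout is reporter mRNA induction, quantified by fluorescent primer extension and capillary electrophoresis after RT-PCR. Cells were HepG2 transiently carrying chimeric NR-Gal4 constructs with GAL4-UAS reporters, treated for 24 h; activity scored upward from DMSO.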
# [3] = molecular target: Glucocorticoid receptor (Homo sapiens) (UniProt P04150); test: ATG_GR_TRANS: Attagene TRANS-FACTORIAL HepG2 Assay for human Glucocorticoid Receptor (GR) (AID 2282978); settings: HepG2 Attagene TRANS GR reporter, mRNA transcription;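 also: activators score as hits since higher reporter transcript over DMSO is fitted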
# Sequence of Glucocorticoid receptor (Homo sapiens) (P04150 whole entry, looked up, the tested form may be a part): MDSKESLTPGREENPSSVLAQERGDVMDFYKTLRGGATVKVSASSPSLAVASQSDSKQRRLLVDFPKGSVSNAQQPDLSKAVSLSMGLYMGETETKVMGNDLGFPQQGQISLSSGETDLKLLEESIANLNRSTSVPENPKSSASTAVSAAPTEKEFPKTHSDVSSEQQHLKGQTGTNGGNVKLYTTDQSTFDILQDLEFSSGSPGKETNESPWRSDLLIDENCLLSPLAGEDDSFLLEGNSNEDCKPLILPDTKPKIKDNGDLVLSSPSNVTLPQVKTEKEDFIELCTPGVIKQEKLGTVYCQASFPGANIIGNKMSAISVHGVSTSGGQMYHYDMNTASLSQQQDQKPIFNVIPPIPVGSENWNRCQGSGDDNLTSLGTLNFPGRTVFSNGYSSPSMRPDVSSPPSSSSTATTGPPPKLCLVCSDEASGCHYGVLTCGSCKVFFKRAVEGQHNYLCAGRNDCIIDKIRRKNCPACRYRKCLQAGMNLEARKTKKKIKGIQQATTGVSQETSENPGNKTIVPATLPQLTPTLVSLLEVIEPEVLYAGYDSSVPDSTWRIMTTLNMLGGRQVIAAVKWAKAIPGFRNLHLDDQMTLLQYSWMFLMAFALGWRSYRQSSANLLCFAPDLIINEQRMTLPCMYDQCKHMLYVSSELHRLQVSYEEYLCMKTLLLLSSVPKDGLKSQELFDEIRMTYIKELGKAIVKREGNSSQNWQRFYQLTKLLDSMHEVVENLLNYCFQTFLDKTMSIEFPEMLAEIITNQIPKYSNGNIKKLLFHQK
# Procedure, shortened: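 Fluorescent capillary-electrophoresis quantitation of reporter mRNA is the readout, taken 24 h after dosing human HepG2 cells carrying transiently transfected GAL4-UAS reporter units activated by chimeric NR-GAL4 fusions; activity scored as induction over DMSO.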
# [4] = molecular target: Oxysterols receptor LXR-beta (Homo sapiens) (UniProt P55055); test: ATG_LXRb_TRANS: Attagene TRANS-FACTORIAL HepG2 Assay for human Liver X Receptor beta (LXRb) (AID 2282981); settings: HepG2 Attagene TRANS GAL4-LXRb reporter, mRNA
# Sequence of Oxysterols receptor LXR-beta (Homo sapiens) (P55055 whole entry, looked up, the tested form may be a part): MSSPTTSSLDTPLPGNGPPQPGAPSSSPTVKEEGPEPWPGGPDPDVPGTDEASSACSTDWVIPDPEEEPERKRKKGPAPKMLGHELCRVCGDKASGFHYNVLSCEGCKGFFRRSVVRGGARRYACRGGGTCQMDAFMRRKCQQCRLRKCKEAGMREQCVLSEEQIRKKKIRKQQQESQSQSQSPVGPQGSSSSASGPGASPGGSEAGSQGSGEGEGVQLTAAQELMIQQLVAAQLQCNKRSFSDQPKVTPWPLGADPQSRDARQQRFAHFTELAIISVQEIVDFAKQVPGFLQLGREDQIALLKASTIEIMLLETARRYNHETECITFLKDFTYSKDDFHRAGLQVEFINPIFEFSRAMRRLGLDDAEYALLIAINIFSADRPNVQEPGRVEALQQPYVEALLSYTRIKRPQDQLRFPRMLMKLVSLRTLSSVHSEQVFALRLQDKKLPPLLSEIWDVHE
# Procedure, shortened: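 Transient transfection HepG2 (multiplexed RTUs, GAL4-UAS); NR-Gal4 chimera; 24 h exposure; RNA → RT-PCR → 6-FAM primer extension → HpaI → CE; increase vs DMSO.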
# [5] = molecular target: human Peroxisome Proliferator-activated Receptor alpha (PPARa), PPARA (gene 5465) (UniProt Q07869); test: ATG_PPARa_TRANS: Attagene TRANS-FACTORIAL HepG2 Assay for human Peroxisome Proliferator-activated Receptor alpha (PPARa) (AID 2283001);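 as to AC50: potency for gain of reporter signal over DMSO so agonist or activator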
# Sequence of human Peroxisome Proliferator-activated Receptor alpha (PPARa), PPARA (gene 5465) (Q07869 whole entry, looked up, the tested form may be a part): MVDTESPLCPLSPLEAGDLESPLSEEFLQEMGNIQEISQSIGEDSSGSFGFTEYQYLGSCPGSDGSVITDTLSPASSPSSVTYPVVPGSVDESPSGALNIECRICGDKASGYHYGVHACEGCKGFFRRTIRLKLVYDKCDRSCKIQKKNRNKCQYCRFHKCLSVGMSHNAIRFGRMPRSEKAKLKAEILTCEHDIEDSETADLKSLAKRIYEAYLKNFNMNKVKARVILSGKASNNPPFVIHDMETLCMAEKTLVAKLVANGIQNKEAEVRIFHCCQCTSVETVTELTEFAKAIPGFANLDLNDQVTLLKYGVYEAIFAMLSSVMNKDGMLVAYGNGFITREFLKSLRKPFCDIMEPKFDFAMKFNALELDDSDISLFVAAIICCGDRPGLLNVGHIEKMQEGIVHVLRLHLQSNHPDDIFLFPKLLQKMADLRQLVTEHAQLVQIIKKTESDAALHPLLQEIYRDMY
# Procedure, shortened: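 Read-out is fluorescence of reporter cDNA fragments resolved by capillary electrophoresis after RT-PCR. Human HepG2 liver cells carried transfected PPARa-Gal4 chimera and GAL4-UAS reporter units, treated 24 h; activity scored as increase over DMSO.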
# [6] = molecular target: human RAR-related Orphan Receptor gamma (RORg), RORC (gene 6097) (UniProt P51449); test: ATG_RORg_TRANS: Attagene TRANS-FACTORIAL HepG2 Assay for human RAR-related Orphan Receptor gamma (RORg) (AID 2283011)
# Sequence of human RAR-related Orphan Receptor gamma (RORg), RORC (gene 6097) (P51449 whole entry, looked up, the tested form may be a part): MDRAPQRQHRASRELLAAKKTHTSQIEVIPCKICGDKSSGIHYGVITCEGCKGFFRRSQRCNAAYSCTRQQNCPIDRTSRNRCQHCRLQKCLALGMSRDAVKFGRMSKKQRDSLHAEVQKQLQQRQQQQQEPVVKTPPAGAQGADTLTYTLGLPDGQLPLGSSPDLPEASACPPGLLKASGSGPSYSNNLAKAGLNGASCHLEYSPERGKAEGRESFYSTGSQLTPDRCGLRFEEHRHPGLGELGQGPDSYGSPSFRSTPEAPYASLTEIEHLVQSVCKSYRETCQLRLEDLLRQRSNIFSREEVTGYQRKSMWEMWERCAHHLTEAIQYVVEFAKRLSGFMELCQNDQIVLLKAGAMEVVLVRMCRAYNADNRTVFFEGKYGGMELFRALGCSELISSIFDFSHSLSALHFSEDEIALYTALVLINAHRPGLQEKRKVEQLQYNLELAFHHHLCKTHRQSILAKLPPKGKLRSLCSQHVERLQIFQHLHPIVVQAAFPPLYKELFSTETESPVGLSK
# Procedure, shortened: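 Chimeric RORg-Gal4 transactivation in transfected HepG2; 24 h exposure; RT-PCR/capillary electrophoresis readout of reporter mRNA, DMSO baseline.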
# [7] = TOX21_p53_BLA_p3_viability: Viability Assessment in the Tox21 HCT-116 p53 Agonism Beta-lactamase Assay, Phase 3 (AID 2283593);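 also: cells exposed to compound for 16 h before reading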
# Procedure, shortened: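 Cellular ATP was quantified by CellTiter-Glo luminescence, read after 30 min at room temperature. Beforehand, HCT116 cells (4000/well) received compound 5 h post-seeding, 217-fold diluted from DMSO, then incubated 16 h at 37C.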
# [8] = ACEA_ER_AUC_viability: ACEA Biosciences xCELLigence Real-Time Cell Analysis on Estrogen Receptor Agonism for Viability (AID 2283782);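 also: continuous compound exposure with impedance area under curve over 80 h; hit means loss of impedance signal meaning reduced cell growth or viability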
# Procedure, shortened: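 T-47D; phenol red-free RPMI1640 + 10% CS-FBS; 8 conc., 1:4 serial, max 100 uM final, ≤0.5% DMSO; n = 2; continuous exposure; impedance monitored to 80 h post-dose; AUC vs DMSO.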
# [9] = CCTE_Harrill_HTTr_Viability_MCF7: CCTE's 6-hour Cell Viability Assessment for the High-Throughput Transcriptomics (HTTr) Platform, in MCF-7 cells cultured in DMEM + 10% fetal bovine serum, Harrill Lab (AID 2284010; active = hit-call score of the fitted dose curve at least 0.9, where 1 is the maximum; inactive = score below 0.9)
# Procedure, shortened: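 MCF-7 cells in DMEM + 10% FBS, 384-well, exposed 6 h to an eight-point dilution series. Membrane integrity scored by high-content imaging of propidium iodide exclusion; bidirectional fit versus DMSO.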
# [10] = CCTE_Harrill_HTTr_Apoptosis_MCF7: CCTE's 6-hour Apoptosis Assessment for the High-Throughput Transcriptomics (HTTr) Platform, in MCF-7 cells cultured in DMEM + 10% fetal bovine serum, Harrill Lab (AID 2284011; active = hit-call score of the fitted dose curve at least 0.9, where 1 is the maximum; inactive = score below 0.9)
# Procedure, shortened: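 Apoptosis in MCF-7 cells grown in DMEM with 10% fetal bovine serum was scored after a six hour exposure by high content imaging of caspase-3/7 activation (CellEvent Caspase 3/7 Green), with DMSO serving as negative control and baseline.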
# [11] = molecular target: Oxysterols receptor LXR-alpha (Homo sapiens) (UniProt Q13133); test: ATG_LXRa_TRANS: Attagene TRANS-FACTORIAL HepG2 Assay for human Liver X Receptor alpha (LXRa) (AID 2282980); settings: HepG2 Attagene TRANS reporter, LXRa transactivation
# Sequence of Oxysterols receptor LXR-alpha (Homo sapiens) (Q13133 whole entry, looked up, the tested form may be a part): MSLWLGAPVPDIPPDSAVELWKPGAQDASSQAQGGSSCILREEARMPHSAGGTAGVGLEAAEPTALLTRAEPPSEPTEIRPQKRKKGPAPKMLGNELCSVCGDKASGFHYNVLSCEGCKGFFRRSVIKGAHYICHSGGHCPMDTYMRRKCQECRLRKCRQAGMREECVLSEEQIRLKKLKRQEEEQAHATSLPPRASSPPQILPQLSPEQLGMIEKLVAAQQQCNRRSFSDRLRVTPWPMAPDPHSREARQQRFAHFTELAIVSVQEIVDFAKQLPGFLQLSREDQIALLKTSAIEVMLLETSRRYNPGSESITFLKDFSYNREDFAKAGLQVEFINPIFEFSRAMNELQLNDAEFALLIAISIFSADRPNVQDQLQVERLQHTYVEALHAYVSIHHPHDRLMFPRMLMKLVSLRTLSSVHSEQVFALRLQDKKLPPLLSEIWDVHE
# Procedure, shortened: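 In this multiplexed TRANS system, compounds act on HepG2 cells carrying GAL4-UAS reporter units and a receptor-GAL4 fusion for 24 h. Induced reporter RNA is amplified, fluorescently labelled and sized by capillary electrophoresis, with DMSO as baseline.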
# [12] = molecular target: Nuclear receptor subfamily 4 group A member 2 (Homo sapiens) (UniProt P43354); test: ATG_NURR1_TRANS: Attagene TRANS-FACTORIAL HepG2 Assay for human Nuclear Receptor Related Protein 1 (NURR1) (AID 2282985); settings: HepG2 Attagene TRANS reporter, mRNA readout
# Sequence of Nuclear receptor subfamily 4 group A member 2 (Homo sapiens) (P43354 whole entry, looked up, the tested form may be a part): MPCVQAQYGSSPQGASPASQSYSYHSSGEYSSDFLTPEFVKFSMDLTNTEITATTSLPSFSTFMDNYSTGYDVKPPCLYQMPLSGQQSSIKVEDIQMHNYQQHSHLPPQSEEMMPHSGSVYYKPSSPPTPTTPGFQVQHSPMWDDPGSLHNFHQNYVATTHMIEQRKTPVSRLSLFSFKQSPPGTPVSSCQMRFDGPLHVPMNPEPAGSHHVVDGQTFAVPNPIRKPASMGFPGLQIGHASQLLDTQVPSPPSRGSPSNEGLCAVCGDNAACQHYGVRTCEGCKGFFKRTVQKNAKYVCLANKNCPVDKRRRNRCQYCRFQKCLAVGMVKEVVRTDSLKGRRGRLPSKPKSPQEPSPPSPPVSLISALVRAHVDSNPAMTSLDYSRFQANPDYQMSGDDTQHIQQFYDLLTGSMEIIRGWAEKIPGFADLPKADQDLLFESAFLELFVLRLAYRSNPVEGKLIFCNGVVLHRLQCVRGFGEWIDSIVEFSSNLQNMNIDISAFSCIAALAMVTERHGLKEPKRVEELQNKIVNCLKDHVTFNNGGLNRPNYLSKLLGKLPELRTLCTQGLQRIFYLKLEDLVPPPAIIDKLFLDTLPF
# Procedure, shortened: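 Transient transfection of HepG2, human liver cells, with multiple GAL4-UAS reporter transcription units. Cells dosed 24 h, RNA isolated, reverse-transcribed, PCR-amplified, FAM-labelled, HpaI-digested, sized by capillary electrophoresis. DMSO served as negative control.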
# [13] = TOX21_p53_BLA_p4_viability: Viability Assessment in the Tox21 HCT-116 p53 Agonism Beta-lactamase Assay, Phase 4 (AID 2283597);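 also: hits lower the luminescence signal meaning cytotoxicity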
# Procedure, shortened: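 Luminescent ATP readout (CellTiter-Glo, 30 min, room temperature) in the same wells as the p53 bla ratio. HCT116 cells were treated for 16 h at 37C with DMSO-dissolved compounds.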
# [14] = TOX21_p53_BLA_p5_viability: Viability Assessment in the Tox21 HCT-116 p53 Agonism Beta-lactamase Assay, Phase 5 (AID 2283600)
# Procedure, shortened: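 Seeded cells (4000/well) settle 5 h before compound addition. Plates then incubate 16 h at 37C, receive FRET substrate for 2 h, and finally CellTiter-Glo, with luminescence measured after a 30 min room-temperature incubation.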
# [15] = ATG_PPRE_CIS: Attagene CIS-FACTORIAL HepG2 Assay for human Peroxisome Proliferator-activated Response Element (PPRE) (AID 2282958; active = hit-call score of the fitted dose curve at least 0.9, where 1 is the maximum; inactive = score below 0.9); settings: HepG2 PPRE cis-element reporter, Attagene transcription factor profiling; actives raise or lower the signal
# Procedure, shortened: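 HepG2, transient MRTU transfection (cis promoter elements, endogenous TFs). 24 h dosing. RNA → oligo(dT) RT → PCR → 6-FAM primer extension → HpaI digest → CE. Bidirectional fit vs DMSO.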
# [16] = molecular target: human RAR-related Orphan Receptor beta (RORb), RORB (gene 6096) (UniProt Q92753); test: ATG_RORb_TRANS: Attagene TRANS-FACTORIAL HepG2 Assay for human RAR-related Orphan Receptor beta (RORb) (AID 2283010)
# Procedure, shortened: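 HepG2 cells transiently transfected with GAL4-UAS reporter units expressing chimeric NR-Gal4 protein; reporter mRNA measured 24 h after dosing by RT-PCR, 6-FAM labelling and capillary electrophoresis. Gain-of-signal fitted relative to DMSO baseline.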
# [17] = molecular target: Bile acid receptor (Homo sapiens) (UniProt Q96RI1); test: ATG_IR1_CIS: Attagene CIS-FACTORIAL HepG2 Assay for human Nuclear Receptor Subfamily 1 Group H Member 4 (NR1H4), IR1 submotif (AID 2282946; active = hit-call score of the fitted dose curve at least 0.9, where 1 is the maximum; inactive = score below 0.9); settings: IR1 reporter transcription, actives raise or lower the signal
# Procedure, shortened: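 Cells (human HepG2) carry transiently transfected cis-promoter reporter transcription units. Compounds are incubated 24 h, total RNA is reverse-transcribed and amplified, and labelled fragments are resolved by capillary electrophoresis. Curves use DMSO as baseline.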
# [18] = molecular target: Peroxisome proliferator-activated receptor gamma (Homo sapiens) (UniProt P37231); test: ATG_PPARg_TRANS: Attagene TRANS-FACTORIAL HepG2 Assay for human Peroxisome Proliferator-activated Receptor-gamma (PPARg) (AID 2283007)
# Sequence of Peroxisome proliferator-activated receptor gamma (Homo sapiens) (P37231 whole entry, looked up, the tested form may be a part): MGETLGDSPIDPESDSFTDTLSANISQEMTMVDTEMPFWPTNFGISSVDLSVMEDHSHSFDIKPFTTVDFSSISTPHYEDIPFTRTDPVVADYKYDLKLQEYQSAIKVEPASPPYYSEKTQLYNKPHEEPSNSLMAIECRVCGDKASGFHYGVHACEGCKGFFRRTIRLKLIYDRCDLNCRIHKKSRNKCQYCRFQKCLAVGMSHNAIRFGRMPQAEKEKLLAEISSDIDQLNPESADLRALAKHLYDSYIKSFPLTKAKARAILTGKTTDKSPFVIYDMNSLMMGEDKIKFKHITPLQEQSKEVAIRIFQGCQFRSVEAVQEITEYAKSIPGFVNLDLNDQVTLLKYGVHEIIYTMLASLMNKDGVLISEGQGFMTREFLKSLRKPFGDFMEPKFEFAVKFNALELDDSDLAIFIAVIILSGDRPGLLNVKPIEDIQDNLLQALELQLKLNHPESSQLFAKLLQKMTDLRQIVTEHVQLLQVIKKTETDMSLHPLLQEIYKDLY
# Procedure, shortened: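 Transient transfection of HepG2 with GAL4-UAS-driven reporter units; chemical dosing 24 h; total RNA → oligo(dT) RT → PCR with reporter primers → 6-FAM primer extension → HpaI digest 2 h 37 C → capillary electrophoresis. Positive direction vs DMSO.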
# [19] = ATG_GAL4_TRANS: Attagene TRANS-FACTORIAL HepG2 Assay for GAL4 (Internal Marker) (AID 2282976); settings: HepG2 Attagene TRANS GAL4 internal marker reporter
# Procedure, shortened: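 Liver HepG2 line bearing multiplexed GAL4-UAS reporter constructs; 24 h chemical treatment. Transcripts were quantified as fluorescent fragments on capillary electrophoresis after RT-PCR and HpaI cut, with activity fitted upward from DMSO.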
# [20] = molecular target: human Thyroid Receptor alpha (THRa1), THRA (gene 7067) (UniProt P10827); test: ATG_THRa1_TRANS: Attagene TRANS-FACTORIAL HepG2 Assay for human Thyroid Receptor alpha (THRa1) (AID 2283014)
# Procedure, shortened: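 Measured here is mRNA from a GAL4-UAS reporter in transfected HepG2 cells carrying a Gal4-fused receptor, 24 h post-dose. DMSO served as negative control and baseline.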
smiles,measurement,setting,value
CCC(C)=NO,outcome,[1],inactive
same,outcome,[2],inactive
same,outcome,[3],inactive
same,outcome,[4],inactive
same,outcome,[5],inactive
same,outcome,[6],inactive
same,outcome,[7],inactive
same,outcome,[8],inactive
same,outcome,[9],inactive
same,outcome,[10],inactive
CCCCCCC(O)CCCCCCCCCCC(=O)OC (stereo not given),outcome,[1],inactive
same,outcome,[2],inactive
same,outcome,[3],inactive
same,outcome,[11],inactive
same,outcome,[12],inactive
same,AC50,[5],7.36 µM (active)
same,outcome,[7],inactive
same,outcome,[13],inactive
same,outcome,[14],inactive
same,outcome,[8],inactive
OCCc1ccccn1,outcome,[15],inactive
same,outcome,[2],inactive
same,outcome,[3],inactive
same,outcome,[11],inactive
same,outcome,[4],inactive
same,outcome,[16],inactive
same,outcome,[6],inactive
same,outcome,[14],inactive
CCCc1c(OCCCCc2nn[nH]n2)ccc(C(C)=O)c1O,outcome,[17],inactive
same,AC50,[15],2.26 µM (active)
same,outcome,[3],inactive
same,outcome,[11],inactive
same,outcome,[4],inactive
same,AC50,[12],50.4 µM (active)
same,AC50,[5],27.7 µM (active)
same,AC50,[18],5.65 µM (active)
same,outcome,[7],inactive
same,outcome,[13],inactive
same,outcome,[14],inactive
same,outcome,[9],inactive
same,outcome,[10],inactive
C=CCOCC(CC)(CO)COCC=C,outcome,[1],inactive
same,outcome,[2],inactive
same,outcome,[4],inactive
same,outcome,[6],inactive
same,outcome,[7],inactive
same,outcome,[13],inactive
same,outcome,[14],inactive
same,outcome,[8],inactive
COCCCN,outcome,[15],inactive
same,outcome,[2],inactive
same,outcome,[19],inactive
same,outcome,[11],inactive
same,outcome,[5],inactive
same,outcome,[18],inactive
same,outcome,[6],inactive
same,outcome,[20],inactive
same,outcome,[7],inactive
same,outcome,[13],inactive
same,outcome,[14],inactive
same,outcome,[8],inactive
CC(C)(Oc1ccc(Cl)cc1)C(=O)O,outcome,[15],inactive
same,outcome,[11],inactive
same,AC50,[5],29.8 µM (active)
same,AC50,[18],69.3 µM (active)
same,outcome,[7],inactive
same,outcome,[14],inactive
same,AC50,[8],50 µM (active)
same,outcome,[9],inactive
same,outcome,[10],inactive
CCC(C)NC(N)=O (stereo not given),outcome,[15],inactive
same,outcome,[2],inactive
same,outcome,[11],inactive
same,outcome,[16],inactive
same,outcome,[6],inactive
same,outcome,[13],inactive
same,AC50,[8],50 µM (active)
CC/C=C\CCCCCO,outcome,[2],inactive
same,outcome,[19],inactive
same,outcome,[3],inactive
same,outcome,[5],inactive
same,outcome,[6],inactive
same,outcome,[7],inactive
same,outcome,[13],inactive
same,outcome,[14],inactive
same,outcome,[8],inactive
COC(OC)C(C)c1ccccc1 (stereo not given),outcome,[1],inactive
same,outcome,[15],inactive
same,outcome,[19],inactive
same,outcome,[6],inactive
same,outcome,[13],inactive
same,outcome,[14],inactive
same,AC50,[8],20.7 µM (active)
Cc1cc(O)cc(C)c1Cl,AC50,[1],79.6 µM (active)
same,AC50,[15],37.1 µM (active)
same,outcome,[19],inactive
same,outcome,[3],inactive
same,outcome,[11],inactive
same,outcome,[4],inactive
same,outcome,[12],inactive
same,outcome,[5],inactive
same,outcome,[18],inactive
same,AC50,[8],81.1 µM (active)
same,outcome,[9],inactive
same,outcome,[10],inactive
CCCCCC[C@@H](O)C/C=C\CCCCCCCC(=O)O,AC50,[17],149 µM (active)
same,AC50,[15],45.7 µM (active)
same,outcome,[3],inactive
same,outcome,[4],inactive
same,AC50,[5],8.72 µM (active)
same,AC50,[18],27.4 µM (active)
same,outcome,[20],inactive
same,AC50,[7],30.5 µM (active)
same,outcome,[7],inactive
same,AC50,[13],40.5 µM (active) and 27.9 µM (active)
same,outcome,[13],inactive
same,outcome,[14],inactive
same,outcome,[8],inactive
same,outcome,[9],inactive
same,outcome,[10],inactive
